Assay outcomes as filed in PubChem BioAssay.
This is a sample that favours compounds with a hit; in the whole collection about 2.5% have one here.
MEKK3 PB1 HTS: raises or lowers MEK5 binding to the human MEKK3 PB1 domain; binding response (% of control), % at 10 µM; AID 1529; bead-based flow cytometry, Alexa488-MEK5 binding to MEKK3; actives lie on both sides; 0 = blocked by unlabeled MEK5, 100 = vehicle; Q99759; 290,000 compounds, 1.4% hits;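 active means binding response more than 3 SD above or below the average of its plate-row segment, actives on both sides; inconclusive means wells at one plate position flagged as instrument error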;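 further: Alexa488 bead fluorescence after subtracting the streptavidin-only scavenger bead signal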
MEKK2wt PB1 HTS: raises or lowers MEK5 binding to wildtype human MEKK2 PB1 domain; bead flow cytometry, Alexa488-MEK5 binding to MEKK2 WT; actives lie on both sides; 290,000 compounds, 1.1% hits; AID 1531; binding response (% of control), % at 10 µM; Q9Y2U5; in the data active means binding response below about 67% or above about 130%; inconclusive means no clear call, values can overlap the other calls; inactive means in between
GRK2 aptamer HTS: inhibitors of human GRK2 displacing RNA aptamer | P25098 | bead flow cytometry, FAM-aptamer displacement from GRK2 | 330,000 compounds, 0.59% hits | inhibition of aptamer binding, % at 10 µM;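 active means inhibition of aptamer binding above 40%, roughly 3 SD of noise, on plates passing a quality check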;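 further: median bead fluorescence of bound FAM aptamer so fluorescent compounds give negative values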
Target sequence (P25098 whole entry, looked up): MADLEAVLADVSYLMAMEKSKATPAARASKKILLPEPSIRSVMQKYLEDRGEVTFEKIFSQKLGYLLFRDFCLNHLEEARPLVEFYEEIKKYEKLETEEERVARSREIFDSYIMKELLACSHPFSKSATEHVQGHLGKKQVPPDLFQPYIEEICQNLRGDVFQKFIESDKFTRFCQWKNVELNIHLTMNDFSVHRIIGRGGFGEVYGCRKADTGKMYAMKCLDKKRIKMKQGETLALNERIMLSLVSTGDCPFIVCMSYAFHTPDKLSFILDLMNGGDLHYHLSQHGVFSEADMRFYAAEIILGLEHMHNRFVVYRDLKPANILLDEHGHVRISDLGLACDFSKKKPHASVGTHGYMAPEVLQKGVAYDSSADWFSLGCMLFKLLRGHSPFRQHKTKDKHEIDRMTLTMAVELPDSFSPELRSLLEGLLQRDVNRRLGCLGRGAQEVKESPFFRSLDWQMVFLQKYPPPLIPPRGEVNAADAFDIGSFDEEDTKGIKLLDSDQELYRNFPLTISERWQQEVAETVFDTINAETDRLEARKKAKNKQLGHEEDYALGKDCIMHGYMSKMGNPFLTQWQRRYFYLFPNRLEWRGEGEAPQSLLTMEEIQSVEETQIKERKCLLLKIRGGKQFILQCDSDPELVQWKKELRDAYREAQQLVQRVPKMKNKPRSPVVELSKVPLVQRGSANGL
MEKK2 mut-MEK5: signal of MEK5 binding to mutant human MEKK2 PB1 domain; bead flow cytometry, Alexa488-MEK5 binding to MEKK2 mutant; percent response, % at 10 µM; 290,000 compounds, 0.35% hits; in the data active means percent response above about 24%, passing the limit was not always enough
GRK2 CP1: confirmation of human GRK2 inhibitors displacing RNA aptamer; shares compounds with GRK2 aptamer HTS; bead-bound GRK2, FAM-aptamer displacement, flow cytometry; aptamer displacement, % at 10 µM; 2,000 compounds, 4% hits;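 active means aptamer displacement above 40%, near three times the noise of non-fluorescent compounds, on plates passing quality checks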;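 further: negative values mostly reflect intrinsic compound fluorescence rather than true enhancement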
Aptamer quench 1: fluorescent aptamer quenching in GRK2 counter-screen dose response; Fluorescent RNA aptamer beads, flow cytometry; active compounds read high; shares compounds with GRK2 aptamer HTS; 110 tested, under 10 active; fluorescence change (kMESF span), kMESF (concentration not given with the values); AID 504521;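 active means compounds whose bead fluorescence drops by more than 37 kMESF across the dose range, marking them as dye quenchers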
Aptamer quench SP: counter-screen for GRK2 aptamer inhibitors: fluorescent aptamer quenchers; shares compounds with GRK2 aptamer HTS; Carboxyfluorescein RNA aptamer on beads, flow cytometry quenching; active compounds read low; fluorescence response (% of DMSO), % at 10 µM; 2,000 tested, under 10 active; AID 504580;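 active means compounds that quench the bead-bound fluorescent RNA probe, cutting fluorescence to under half of the solvent control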;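 further: counterscreen run without GRK2 so only probe quenching by compound is measured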
GRK2 CP2: human GRK2 inhibition confirmation, cherry pick 2; bead-bound GRK2, FAM-aptamer displacement, flow cytometry; 360 tested, under 10 active; inhibition of aptamer binding, % at 10 µM; shares compounds with GRK2 aptamer HTS;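 active means inhibition of aptamer binding above 40%, about triple the noise seen with nonglowing compounds, on plates passing quality control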;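 further: negative values mostly come from compounds that fluoresce themselves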
FAM quench SP: quenches fluorescent RNA aptamer, GRK2 hit artifact; shares compounds with GRK2 aptamer HTS; carboxyfluorescein RNA aptamer beads, flow cytometry quenching; active compounds read low; fluorescence response vs DMSO, % at 10 µM; 360 tested, under 10 active;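 active means response vs DMSO under 50%, meaning signal dropped by over half, treated as fluorescence quencher; inconclusive means no clear call, values can overlap the other calls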;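 further: labelled aptamer on streptavidin beads without GRK2 as a quench counter-screen; 100% = bead fluorescence of DMSO wells and lower means quenching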
* marks the source's active call; other numbers are inactive results; ? = inconclusive; nt = no result given.

SMILES	MEKK3 PB1 HTS	MEKK2wt PB1 HTS	GRK2 aptamer HTS	MEKK2 mut-MEK5	GRK2 CP1	Aptamer quench SP	others
CCC(C)NC(=O)CNC(=O)c1nn(-c2ccc(OC)cc2OC)c(=O)c2ccccc12 (stereo not drawn)	103	98	0	1	0	102
CCc1ccc(N(CC)C(=O)c2cn(C)c(=O)c3ccccc23)cc1	102	106	29	3	0	102
Cc1nc(SCc2ccc(OCCC(C)C)cc2)n[nH]1	98	100	100*	-1	2	95
C(=N\n1c2ccccc2c2ccccc21)/c1ccccc1	103	109	0	1	nt	nt
Cc1ccc(N2C(=O)[C@@H]3C(C(=O)CN4C(=O)c5ccccc5C4=O)=NN[C@@H]3C2=O)c(C)c1	nt	nt	41*	nt	3	100
Cn1c(NNC(=O)c2c(F)cccc2F)cc(=O)n(C)c1=O	101	100	0	-4	nt	nt
CCOC(=O)C(C)Sc1nc2c(c(=O)[nH]c(=O)n2C)n1C/C=C(/C)Cl (stereo not drawn)	97	93	58*	2	58*	97	Aptamer quench 1=-0.8
COc1cccc(C(c2c(C)[nH]n(-c3ccccc3)c2=O)c2c(C)[nH]n(-c3ccccc3)c2=O)c1O	nt	nt	3	nt	nt	nt
O=c1c2c(ncn2C2CCCC2)n(Cc2ccccc2)c(=O)n1CCOc1ccc(Br)cc1	101	101	100*	14	nt	nt	GRK2 CP2=-14;FAM quench SP=107
CN(CC(=O)Nc1ccc(Cl)cc1)C(=O)c1cccc(S(=O)(=O)N(C)C)c1	97	113	2	15	nt	nt
COc1ccc(C(=O)Nc2cccc(-c3ccc(N4CCOCC4)nn3)c2)cc1	nt	nt	1	nt	4	102
COCCNC(=O)c1ccc(Cl)c(S(=O)(=O)Nc2cccc(C)c2C)c1	99	100	65*	-7	nt	nt	GRK2 CP2=22;FAM quench SP=99
O=C(O)C(O)Cc1c[nH]c2ccccc12 (stereo not drawn)	115	107	67*	2	2	100
Cc1cc2cc(CN(CCN3CCOCC3)C(=O)Nc3ccccc3F)c(=O)[nH]c2cc1C	107	110	0	10	nt	nt
Cc1occc1C(=O)N/N=C/C(Br)=C/c1ccccc1	106	105	39	0	1	94
CCc1ccc(NC(=O)/C(C#N)=C/c2cn(CC(=O)O)c3ccccc23)cc1	110	99	3	-11	nt	nt
CCN(CC)CCNC(=O)CNC(=O)c1nn(-c2ccc(OC)c(OC)c2)c(=O)c2ccccc12	94	95	0	-2	1	99
CC1Sc2ccc(S(=O)(=O)CCC(=O)Nc3ccccn3)cc2NC1=O (stereo not drawn)	99	98	0	4	nt	nt
Cc1c(-c2ccc(Cl)cc2Cl)nc2ccccc2c1C(=O)NCCN1CCOCC1	103	97	0	2	nt	nt
O=C(Nc1cccc(-c2ccc(N3CCOCC3)nn2)c1)c1ccccc1Cl	nt	nt	1	nt	1	102
CCOc1cc(N2CCOCC2)c(OCC)cc1NC(=O)c1cc(S(=O)(=O)N2CCOCC2)ccc1F	nt	nt	5	nt	-2	96
C[C@H](CO)N1C[C@H](C)[C@@H](CN(C)Cc2ccc(-c3ccccc3)cc2)Oc2c(NS(=O)(=O)c3cn(C)cn3)cccc2C1=O	nt	nt	0	nt	nt	nt
Cc1cc(C)cc(NC(=O)COC(=O)c2ccc3c(c2)OCCO3)c1	nt	nt	100*	nt	-3	102
O=C(CSc1nnc(-c2ccc(O)cc2)n1-c1ccccc1)CC(=O)Nc1ccccc1	99	96	92*	-2	nt	nt	GRK2 CP2=-19;FAM quench SP=102
O=C(c1ccccc1C(=O)N1CCN(c2ccccc2F)CC1)N1CCN(c2ccccc2F)CC1	106	103	77*	4	3	97
SMILES	MEKK3 PB1 HTS	MEKK2wt PB1 HTS	GRK2 aptamer HTS	MEKK2 mut-MEK5	GRK2 CP1	Aptamer quench SP	others
N/C(Cc1ccc(Cl)cc1Cl)=N\OC(=O)c1ccc(Br)o1	93	94	0	-2	nt	nt
CNC(=O)Nc1ccccc1C(=O)NCc1ccccc1	108	114	4	10	nt	nt
Cc1cccc(-n2ccc(=O)c(C(=O)Nc3ccc(S(=O)(=O)Nc4nccc(C)n4)cc3)n2)c1	101	104	94*	2	1	99
Cc1nn(-c2ccc(Cl)c(Cl)c2)c(=O)c2ccccc12	92	94	1	-7	nt	nt
COc1ccc(Cl)cc1Nc1nc(C)nc2c1oc1ccccc12	103	102	0	-5	nt	nt
CC1=C(C#N)C(Nc2ccc(Cl)cn2)(C(F)(F)F)C(=O)N1 (stereo not drawn)	100	97	3	-5	nt	nt
Cc1ccc(S(=O)(=O)NC(=O)Nc2ccccc2)cc1	101	96	1	-9	nt	nt
O=C(CCS(=O)(=O)c1ccccc1)Nc1ccc(S(=O)(=O)Nc2ncccn2)cc1	101	101	0	3	nt	nt
COc1cccc(NC(=O)C2(S(=O)(=O)c3ccc(Cl)cc3)CC2)c1	93	91	4	-7	nt	nt	GRK2 CP2=-14;FAM quench SP=101
Cc1nn(C)c(C(=O)N2CCc3ccccc32)c1Br	125	103	41*	0	nt	nt	GRK2 CP2=-3;FAM quench SP=99
COc1ccc(-n2c(-c3ccc(Cl)cc3)c[n+]3c2CCc2ccccc2-3)cc1	75	85	0	-14	nt	nt
CN1CCN(S(=O)(=O)c2ccc(NC(=O)C(C)(C)C)cc2)CC1	104	99	81*	1	-4	98
Cc1ccc(N2CC(C(=O)N3CCCCC3)CC2=O)cc1C (stereo not drawn)	100	107	0	8	nt	nt
C=CCOc1ccc(C2C(C(=O)c3ccco3)=C(O)C(=O)N2c2nnc(C)s2)cc1 (stereo not drawn)	100	97	73*	-3	2	104
O=C(CN(c1ccccc1)S(=O)(=O)c1ccccc1)Nc1ccccc1C(=O)NCc1ccco1	97	96	0	-3	nt	nt
CC1(C)CC(=O)C(C(C2=C(O)CC(C)(C)CC2=O)c2ccco2)C(=O)C1 (stereo not drawn)	106	105	94*	2	-1	104
CC(C)Cn1c(SCC(N)=O)nnc1-c1cccc(S(=O)(=O)N2CCOCC2)c1	nt	nt	5	nt	nt	nt
CCn1c(CSc2nnc(-c3ccc4c(c3)OCO4)o2)nc2cc(S(=O)(=O)N(C)C)ccc21	98	93	43*	-4	-2	105
Cc1ccccc1N1CC(C(=O)N2CCCCCC2)CC1=O (stereo not drawn)	nt	nt	65*	nt	-2	98
NC(=O)C1CCN(C(=O)COc2ccc3ccccc3c2Br)CC1	97	100	0	-2	nt	nt
O=C(CSc1nc2[nH]ncc2c(=O)n1-c1ccccc1Br)NCc1ccco1	109	106	2	7	nt	nt	GRK2 CP2=9;FAM quench SP=99
Cc1ccc(OCC(=O)N2CCN(C(=O)CCC3CCCC3)CC2)cc1	108	112	0	7	nt	nt
Nc1nc(SCC(=O)NCc2ccco2)[nH]c(=O)c1-c1ccccc1	102	100	24	6	nt	nt	GRK2 CP2=-8;FAM quench SP=103
CCCCCOc1ccc(/C=N/NC(=O)c2nnn(-c3nonc3N)c2CN2CCCCCC2)cc1	nt	nt	55*	nt	2	105
